The results in this text go back to PubChem BioAssay (EPA / NIEHS).

Several values for one entry are separate records, joined by “and”; a condition that tells them apart may be missing. Equal entries are not always repeated. Results filed as inconclusive are left out. A structure can be active in one record and inactive in another. Activity calls are given as the source filed them. How the source made its calls, unless noted: active means hit-call score of the fitted dose curve at least 0.9, where 1 is the maximum; inactive means score below 0.9.

Experiment [1] can be described thus: CCTE_Shafer_MEA_dev_active_electrodes_number: CCTE's Neural Network Formation Assay for Number of Active Electrodes, Shafer Lab (AID 2284040; active means hit-call score of the fitted dose curve at least 0.9, where 1 is the maximum;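 on AC50: potency for loss of active electrodes versus DMSO so lower counts are hits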). An outline of the steps:
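Developing rat cortical networks on MEAs, exposed DIV 0–12. Value is the AUC of active-electrode counts (≥5 spikes/min) from days 5, 7, 9, 12, relative to DMSO.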

Experiment [2] can be described thus: CCTE_Shafer_MEA_dev_burst_rate: CCTE's Neural Network Formation Assay for Burst Rate, Shafer Lab (AID 2284042).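 On AC50: potency for loss of burst rate below DMSO control.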 The procedure, abridged:
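Exposure ran continuously over 12 days of network development in rat cortical cultures, with compound refreshed during full media changes on DIV 5 and 9. Single-electrode bursts per recording time, well-mean over active electrodes, trapezoidal AUC across days 5–12, fitted downward relative to DMSO.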

The nature of experiment [3]: CCTE_Shafer_MEA_dev_bursting_electrodes_number: CCTE's Neural Network Formation Assay for Number of Bursting Electrodes, Shafer Lab (AID 2284043; active means hit-call score of the fitted dose curve at least 0.9, where 1 is the maximum;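 on AC50: potency is for loss of bursting electrodes relative to DMSO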). The procedure, abridged: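 Number of electrodes reaching ≥1 burst every 2 min was recorded at DIV 5, 7, 9 and 12 and collapsed as trapezoidal area under the curve. Cultures were rat cortical neurons on MEA plates, dosed continuously from plating with medium and treatment refreshed on DIV 5 and 9.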

Experiment [4] is described as follows: CCTE_Shafer_MEA_dev_per_burst_interspike_interval: CCTE's Neural Network Formation Assay for Burst Interspike Interval, Shafer Lab (AID 2284044).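 Further: mean spike spacing inside bursts as AUC over recordings on days 5 7 9 12.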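 On AC50: potency for a decrease of within-burst interspike interval below DMSO level.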 The procedure, abridged:
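Developmental network-formation MEA in primary rat cortical cultures with exposure spanning days 0–12. Within-burst ISI is averaged per well and integrated across recording days by area under the curve, with DMSO as negative control baseline.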

Experiment [5] in a line: CCTE_Shafer_MEA_dev_burst_duration_mean: CCTE's Neural Network Formation Assay for Mean Burst Duration, Shafer Lab (AID 2284045).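 On AC50: curve fitted for loss meaning shorter burst duration than DMSO.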 The procedure, abridged:
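Mean single-electrode burst duration (first to last spike), averaged over bursting electrodes per well, then integrated as area-under-curve across recordings at days 5, 7, 9 and 12. Rat cortical cultures on MEAs, compound present from plating, refreshed at feeds.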

Experiment [6] can be described thus: CCTE_Shafer_MEA_dev_interburst_interval_mean: CCTE's Neural Network Formation Assay for Mean Interburst Interval, Shafer Lab (AID 2284046).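 Further: well-mean interburst interval of bursting electrodes as AUC over four recording days; curve fitted for decrease in interburst interval relative to DMSO.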 An outline of the steps:
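Primary rat cortical neurons on PEI-coated 48-well MEA plates (laminin added with cells at plating) (16 electrodes/well), exposed from plating day 0 with renewal at DIV 5 and 9. Mean inter-burst interval averaged over bursting electrodes, AUC across days 5, 7, 9, 12; DMSO baseline.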

The nature of experiment [7]: CCTE_Shafer_MEA_dev_inter_network_spike_interval_mean: CCTE's Neural Network Formation Assay for Mean Inter-network Spike Interval, Shafer Lab (AID 2284047).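 On AC50: potency for a decrease in mean inter-network spike interval below DMSO.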 An outline of the steps:
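Mean time between consecutive network-spike peaks, recorded extracellularly (adaptive spike detection) on DIV 5, 7, 9 and 12, summarized as trapezoidal AUC. Rat cortical cultures on MEAs dosed continuously days 0–12, re-dosed at feeds; loss-of-signal fit relative to DMSO.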

Experiment [8] can be described thus: CCTE_Shafer_MEA_dev_network_spike_number: CCTE's Neural Network Formation Assay for Number of Network Spikes, Shafer Lab (AID 2284048).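 Further: synchronized bursts across electrodes counted on days 5 7 9 12 and integrated as AUC.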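 On AC50: fit as a loss of signal meaning fewer network spikes than DMSO.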 The procedure, abridged:
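Number of network spikes (coordinated firing across electrodes) recorded on days 5, 7, 9 and 12 and summarised as area under the curve. Rat cortical cultures on MEA, continuous compound exposure with full medium/treatment exchange at DIV 5 and 9.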

Experiment [9] can be described thus: CCTE_Shafer_MEA_dev_network_spike_peak: CCTE's Neural Network Formation Assay for Mean Number of Electrodes in Network Spike, Shafer Lab (AID 2284049).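 On AC50: fitted for loss of signal meaning fewer electrodes in network spikes than DMSO.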 As to the method:
CCTE_Shafer_MEA_dev assay is conducted using Axion Biosystems 48 well microelectrode array (MEA) plates and Maestro recording system. Each well of the MEA plate contains a grid of 16 microelectrodes embedded in the culture surface. Electrically active cells, such as neurons, can be cultured over the electrodes, and electrical activity in these cells can be recorded extracellularly. The spontaneous firing of neurons is captured from each electrode on a microsecond timescale providing both temporally and spatially precise data. […] The CCTE_Shafer_MEA_dev assay uses primary cultures of rat cortical neurons. Recordings are made on days post-plating 5, 7, 9 and 12. As these cultures mature over time, neural networks develop functional activity and form cohesive networks in which electrical activity can be highly coordinated. CCTE_Shafer_MEA_dev_network_spike_peak is 1 of 19 assay components of the CCTE_Shafer_MEA_dev assay. It measures the average number of electrodes participating at the peak of a network spike (the peak of a temporally-clustered group of action potential firing across multiple electrodes) during a recording in a microelectrode array (MEA) using Axion Biosystems Maestro 768 channel amplifier with the AxIS adaptive spike detector. To collapse across multiple recordings made on days post-plating 5, 7, 9 and 12, the trapezoidal area-under-the-curve of the component is calculated.Data from the assay component CCTE_Shafer_MEA_dev_network_spike_peak was analyzed into 1 assay endpoint. This assay endpoint, CCTE_Shafer_MEA_dev_network_spike_peak, was analyzed in the negative analysis fitting direction relative to DMSO as the negative control and baseline of activity. Using a type of functional reporter, gain or loss-of-signal activity can be used to understand electrical activity.
On the day prior to culture, each well was coated thoroughly with 150 uL of 0.05% polyethyleneimine (PEI, Sigma Cat P3143) in 50 mM HEPES (Sigma Cat H7523) at a pH of 8. The plate was incubated at 37C for one hour. PEI was rinsed out with 500 uL of sterile water three times. Plates were stored at 4C until the day of culture. This culture was plated at a seeding density of 1.5 x 10^5 cells/well on a 48-well MEA plate, prepared as described above. Cells were administered via a 25 uL media/laminin ([…]; Sigma Cat L2020-1MG) drop directly onto the microelectrode array, as adding the cells with the laminin results in better attachment than pre-coating with laminin. After 2 hours, an additional 475 uL of cortical media was added and the cells returned to the incubator. Exposure starts at day 0 of plating and is continued over twelve days of network development until the experiment is terminated. Cells are fed with fresh medium on DIV 5 and 9, following the recordings on those days. The entire volume of media in the well is exchanged and any vehicle or compound treatment is renewed. Complete details are found in OP-NHEERL/ISTD/SBB/TJS/2015-03-r0 (available on request, email shafer.tim@epa.gov). Measurement of the electrical activity is non-invasive, and recordings can be made from the same plate over multiple different days of the culture. In cortical neurons, this allows for the measurement of extracellular action potentials over the period during which networks form in the MEA plate.

In experiment [10] the target is Estrogen receptor (Homo sapiens) (UniProt P03372). Description: CCTE_Deisenroth_AIME_384WELL_LUC_Shift: CCTE's 384-well Estrogen Receptor Transactivation Assay with AIME metabolic competence data shift (ERTA luciferase; difference in metabolism positive and negative), Deisenroth Lab (AID 2284041).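 Further: shift is response with S9 minus without S9 so positive means metabolism raised ER signal.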 The procedure, abridged: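 Test chemicals (0.002–200 uM, 10-point) were pre-incubated 2 h with alginate microspheres containing phenobarbital/beta-naphthoflavone-induced male Sprague Dawley rat liver S9 or water, then medium was transferred to VM7Luc4E2 cells for 24 h luciferase readout; shift = S9-positive minus S9-negative normalized response.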
Chain of Estrogen receptor (Homo sapiens) (P03372 whole entry, looked up): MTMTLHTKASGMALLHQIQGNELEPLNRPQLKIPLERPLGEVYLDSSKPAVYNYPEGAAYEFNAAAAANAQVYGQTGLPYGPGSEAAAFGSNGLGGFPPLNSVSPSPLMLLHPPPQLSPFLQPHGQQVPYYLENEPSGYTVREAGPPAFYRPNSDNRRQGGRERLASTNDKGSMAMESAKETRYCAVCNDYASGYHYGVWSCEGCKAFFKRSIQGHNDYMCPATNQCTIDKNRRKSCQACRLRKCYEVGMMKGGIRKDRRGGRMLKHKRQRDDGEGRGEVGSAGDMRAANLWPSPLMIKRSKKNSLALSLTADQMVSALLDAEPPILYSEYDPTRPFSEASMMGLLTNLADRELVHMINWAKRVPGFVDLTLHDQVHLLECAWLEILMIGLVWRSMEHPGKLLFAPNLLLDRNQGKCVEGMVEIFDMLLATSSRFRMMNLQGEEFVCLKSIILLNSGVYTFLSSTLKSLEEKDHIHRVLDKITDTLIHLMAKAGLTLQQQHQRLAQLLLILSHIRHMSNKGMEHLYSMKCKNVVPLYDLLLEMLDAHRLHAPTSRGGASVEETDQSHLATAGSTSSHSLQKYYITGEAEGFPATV

As a reminder, the AC50 is the concentration at which the activity in the assay is half-maximal. Turning to `Oc1c(Cl)cc(Cl)c(Cl)c1Cc1c(O)c(Cl)cc(Cl)c1Cl`, the AC50 in experiment [1] was 1.02 µM (active) and 1.07 µM (active); in experiment [2] it was 976 nM (active) and 688 nM (active); in [3] it was 919 nM (active) and 769 nM (active); in experiment [4], 2.04 µM (active) and 2.61 µM (active); in experiment [5], 1.19 µM (active) and 2.59 µM (active); in experiment [6] it was 2.62 µM (active) and 2.86 µM (active). The AC50 is 60.1 nM (active) in experiment [7]; 830 nM (active) and 526 nM (active) in experiment [8]; 1.19 µM (active) and 1.83 µM (active) in experiment [9]. The compound was classed as inactive in experiment [7].

In the case of `CS(=O)(=O)OCCCCOS(C)(=O)=O`, the compound was called inactive in experiment [1], in [10], in [2], in [3], in experiment [4] and in experiment [5]. For the same compound, the result in experiment [6], in experiment [7], in experiment [8] and in [9] was inactive.

For `CCCCCCCCCCCC(=O)OCC(O)CO` (configuration not stated), in [10], the outcome was inactive.

`CN(C)CCOC(C)(c1ccccc1)c1ccccn1` (configuration not stated): the call in [1], in experiment [2], in [3], in experiment [4], in experiment [5] and in experiment [6] was inactive. For the same compound, the result in experiment [7], in experiment [8] and in experiment [9] was inactive.

For the compound `FC(F)(F)COCC(F)(F)F`, the compound was called inactive in experiment [1], in experiment [2], in experiment [4], in experiment [5], in experiment [6] and in [7]. Further, the compound was called inactive in [8] and in experiment [9].

Consider `COCCc1ccc(OCC(O)CNC(C)C)cc1` (configuration not stated), for which the compound was classed as inactive in [1], in experiment [2], in experiment [3], in [4], in experiment [5] and in experiment [6]. Also, the result in experiment [7], in experiment [8] and in experiment [9] was inactive.

For `COCCOCCOCCO`, the result in experiment [1], in experiment [2], in experiment [3], in experiment [4], in [5] and in experiment [6] was inactive. The compound was called inactive in experiment [7], in experiment [8] and in [9].

For the compound `CC(C)CCCCCCc1ccc(OCCOCCO)cc1`, the outcome in [10] was inactive.
